From PubChem BioAssay (NCATS) come the findings set out here.

Molecules are shown by their SMILES. Results filed as inconclusive are left out. Some compounds were tested as several samples or in several runs, with calls that do not always agree. Activity calls are given as the source filed them. Unless noted, calls follow the shape of the dose curve; as a rule, active = well fitted curve in the direction sought with a large enough effect; inconclusive = small, poorly fitted or top-dose-only effect, or another doubt; inactive = no such curve, though single readings can be large; an effect the other way counts as inactive or inconclusive.

Experiment [1] has as its target Thioredoxin reductase 1, cytoplasmic (Rattus norvegicus) (UniProt O89049). Put plainly: qHTS Assay for Substrates of Mammalian Selenoprotein Thioredoxin Reductase 1 (TrxR1) (AID 488772).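 Also: NADPH fluorescence in the first read after selenite addition and not the 8 min delta; series mostly up to about 57 µM; 0% is about no effect; a drop in NADPH fluorescence below the no-compound background marks a TrxR1 substrate.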 A digest of the protocol:
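Quantitative HTS in Tris-HCl buffer at pH 7.5 with EDTA and Tween-20, using rat TrxR1, 400 uM NADPH and 400 uM selenite (final). A fall in initial NADPH fluorescence relative to background marked substrate behaviour.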

Experiment [2] has the same target. In words: qHTS Assay for Inhibitors of Mammalian Selenoprotein Thioredoxin Reductase 1 (TrxR1) (AID 488773). Also: nearly all actives have a fitted effect of over 40% in size. Also: potency is read from the fitted curve at half-maximal effect. The following applies: Potency: inhibition. Put shortly: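 Steps: enzyme (90 nM) plus NADPH (400 uM final), 5 min at ~22 deg C; compound added, 15 min; selenite (400 uM final) added; fluorescence followed for 8 min. Concentration-response curves derived from the normalized delta values.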

For experiment [3], the target named is Flap endonuclease 1 (Homo sapiens) (UniProt P39748). In words: qHTS Validation Assay for the Inhibitors of Human Flap endonuclease 1 (FEN1) (AID 488816). Also: % is scaled to controls: 0 for no effect and ±100 for the full control effect. A digest of the protocol:
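Readings taken at 0 and 15 min after starting the reaction with 50 nM (final) substrate supplied the signal. Compounds had first sat with 10 nM FEN1 reagent for 15 min at room temperature. Values come from Hill-equation concentration-response fits.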

Experiment [4] deals with M-phase phosphoprotein 8 (Homo sapiens) (UniProt Q99549). Put plainly: qHTS Validation Assay for Inhibitors for MPP8 Chromodomain Interactions with Methylated Histone Tails (AID 488949). Also: nearly all actives have a fitted effect of over 55% in size. Also: potency is read from the fitted curve at half-maximal effect. Put shortly: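 AlphaScreen proximity signal from streptavidin donor and Ni-chelate acceptor beads (10 ug/mL each) reported binding of MPP8 to trimethyl-K9 H3(1-18) peptide, both at 50 nM. The complex formed 30 min before a 30 min compound exposure at room temperature, in PBS pH 7.4.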

Experiment [5] addresses Methanococcus maripaludis chaperonin (MmCpn) (UniProt Q6LX38). In words: High-Throughput Screening for Modulators of Cytosolic Chaperonin Activity: MmCpn Primary Screen (AID 488978).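 Also: 50 nM MmCpn enzyme hydrolysing 30 µM ATP at 37 °C; 0% is about no effect.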 A digest of the protocol: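 ATPase activity of 50 nM MmCpn was assayed with 30 uM ATP, 10 minutes at 37C, after a 5 min compound preincubation at room temperature. ADP production was read as HTRF emission at 590 and 665 nm.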

The target of experiment [6] is Transient receptor potential cation channel subfamily V member 1 (Homo sapiens) (UniProt Q8NER1). In words: HTS Assay for Compounds that Act as Enhancers of the Vanilloid Receptor 1 (AID 488979). Also: 0% is about no effect. A digest of the protocol:
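Calcium influx kinetics via Fluo-8 (480/520 nm) in TRPV1-expressing cells, 2000/well cultured overnight at 35.5C. Compound-alone read 3 min (agonist phase), followed by EC20 capsaicin challenge for 2 min (enhancer phase).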

The target in experiment [7] is Thyrotropin receptor (Homo sapiens) (UniProt P16473). Put plainly: qHTS Assay for Antagonists of the Thyroid Stimulating Hormone Receptor (AID 488980). Also: series mostly up to about 58 µM; 0% is about no effect. A digest of the protocol:
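Inhibition of cAMP raised by EC80 TSH (4 nM final) was read by HTRF, with lysate cAMP competing against cAMP-d2 for cryptate antibody after 30 min at room temperature. The cells were transfected HEK293 held in phosphodiesterase inhibitor RO 20-1724 at 70 uM.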

The target of experiment [8] is D(1A) dopamine receptor (Homo sapiens) (UniProt P21728). Put plainly: HTS Assay for Allosteric Agonists of the Human D1 Dopamine Receptor: Primary Screen for Agonists (AID 488981). Also: potency is read from the fitted curve at half-maximal effect. As to activation: 0% is about no effect. A digest of the protocol:
(§1)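 Calcium flux in an inducible, force-coupled HEK293 Trex D1 line (overnight at 30 C): agonist mode is the 180 s kinetic read after compound; potentiator mode is the following 180 s read after dopamine at EC20.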

Experiment [9] shares this target. Put plainly: HTS Assay for Allosteric Agonists of the Human D1 Dopamine Receptor: Primary Screen for Potentiators (AID 488982). Also: 0% is about no effect. A digest of the protocol: as §1
For experiment [10], the target named is Thyrotropin-releasing hormone receptor (Homo sapiens) (UniProt P34981). In words: qHTS for Small Molecule Agonists and Allosteric Enhancers of Human TRH Receptor: Validation Screen for Agonists (AID 493127;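 active = calcium activation more than 3 SD above the typical response in the agonist read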;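 also: intracellular calcium rise by fluo-8 fluorescence before TRH EC20 addition; 0% is about no effect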). The following applies: TRH receptor agonist cell assay; at 2 µM; stronger effect = higher value. A digest of the protocol: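 TRHR-expressing cells were plated overnight in serum-containing medium, then loaded with fluo-8 calcium dye at room temperature for 30 min–1.5 h. After a 10 s baseline, compound was pin-transferred and calcium fluorescence (ex 480/em 530) read kinetically for agonist response.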
Chain of Thyrotropin-releasing hormone receptor (Homo sapiens) (P34981 whole entry, looked up): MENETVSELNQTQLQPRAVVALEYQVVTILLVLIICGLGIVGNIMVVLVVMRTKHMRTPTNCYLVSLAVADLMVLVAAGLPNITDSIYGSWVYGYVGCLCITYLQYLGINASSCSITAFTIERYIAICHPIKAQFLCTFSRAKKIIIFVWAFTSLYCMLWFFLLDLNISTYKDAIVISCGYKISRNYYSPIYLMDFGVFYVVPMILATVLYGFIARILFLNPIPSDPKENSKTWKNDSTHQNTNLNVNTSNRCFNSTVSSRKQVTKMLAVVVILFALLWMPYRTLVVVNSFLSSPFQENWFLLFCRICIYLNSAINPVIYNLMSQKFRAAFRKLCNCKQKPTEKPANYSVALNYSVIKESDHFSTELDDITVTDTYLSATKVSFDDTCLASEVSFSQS

Experiment [11] in a line: Nrf2 qHTS screen for inhibitors: Validation (AID 493153; active = well fitted inhibition curve with a large enough effect in the main read-out, with a control signal flat, not every such curve was filed as active). The settings on record: Potency: luciferase luminescence; viability change: measured here: cytotoxicity max response. A digest of the protocol: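 A549 cells carrying an ARE-driven firefly luciferase reporter, in 5% FBS OPTI-MEM, were treated with compounds in concentration-response for 18-24 h at 37°C. Viability was read by CellTiter-Fluor fluorescence, then Nrf2 activity by luciferase luminescence.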

Experiment [12] in a line: qHTS for Inhibitors of Cell Surface uPA Generation: Validation Assay (AID 493164).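 Also: RAW 264.7 macrophage cells exposed to compound for 18 h; 0% is about no effect.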 A digest of the protocol:
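RAW 264.7, 4000 cells/well, o/n plating; cpd 7-pt 1:5 dilution 2.45 nM–38.3 uM final; 18 h, 37 C/5% CO2; ATP-Lite, 5 s luminescence exposure.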

Experiment [13] can be described thus: Validation screen for small molecules that induce DNA re-replication in SW480 colon adenocarcinoma cells (AID 504364). Also: 0% is about no effect. Put shortly: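 SW480 cells seeded at 250 per well were exposed to compound or DMSO for 48 hr at 37 C, 5% CO2, then stained with Hoechst for 40 min. DNA content per nucleus was imaged (405 nm ex, 500-530 nm em).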
For experiment [14], the target named is Chromobox protein homolog 1 (Homo sapiens) (UniProt P83916). In words: qHTS Validation Assay for Inhibitors of HP1-beta Chromodomain Interactions with Methylated Histone Tails (AID 488953).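 Also: loss of AlphaScreen luminescence from HP1-beta binding biotinylated H3K9me3 peptide; series mostly up to about 110 µM; % is scaled to controls: 0 for no effect and ±100 for the full control effect; nearly all actives have a fitted effect of over 50% in size.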 A digest of the protocol: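 HP1-beta (50 nM) was preincubated 30 min at room temperature with biotinylated H3(1-18)K9me3 peptide (50 nM) in PBS pH 7.4, 0.01% Tween-20, then with compounds 30 min. AlphaScreen signal was read after streptavidin donor/nickel chelate acceptor beads (10 ug/mL final).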
Chain of Chromobox protein homolog 1 (Homo sapiens) (P83916 whole entry, looked up): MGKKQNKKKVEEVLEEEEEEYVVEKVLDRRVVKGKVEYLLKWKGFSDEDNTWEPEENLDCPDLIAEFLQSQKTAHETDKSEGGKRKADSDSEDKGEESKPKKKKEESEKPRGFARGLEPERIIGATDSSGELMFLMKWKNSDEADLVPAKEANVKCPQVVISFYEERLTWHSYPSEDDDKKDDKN

The target of experiment [15] is D(1A) dopamine receptor (Homo sapiens) (UniProt P21728). Put plainly: HTS Assay for Allosteric Agonists of the Human D1 Dopamine Receptor: Primary Screen for Antagonists (AID 488983).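 Also: calcium flux response to an EC80 dopamine challenge measured with no-wash dye; % is scaled to controls: 0 for no effect and ±100 for the full control effect; nearly all actives have a fitted effect of over 65% in size.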 Put shortly:
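Tetracycline-induced HEK293 T-REx cells expressing force-coupled D1 were plated overnight at 30 C, dye-loaded for calcium, and read kinetically. Compounds were pinned in, then an EC80 dopamine challenge followed after 180 s to reveal antagonism.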

Experiment [16] in a line: Validation screen for small molecules that induce genotoxicity in human embryonic kidney (HEK293T) cells expressing luciferase-tagged ELG1 (AID 493106). Also: 0% is about no effect. A digest of the protocol:
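HEK293T cells expressing luciferase-tagged ELG1 were exposed to compound or DMSO vehicle for 16 hr at 37 °C, 5% CO2. Genotoxic stress raises ELG1 levels, so increased luciferase signal after ONE-Glo addition and 30 min at room temperature marks hits.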

In experiment [17] the target is ATPase family AAA domain-containing protein 5 (Homo sapiens) (UniProt Q96QE3). In words: Validation screen for small molecules that inhibit ELG1-dependent DNA repair in human embryonic kidney (HEK293T) cells expressing luciferase-tagged ELG1 (AID 493107). Also: nearly all actives have a fitted effect of over 70% in size. Also: potency is read from the fitted curve at half-maximal effect. Put shortly: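 HEK293T cells expressing luciferase-tagged ELG1 were co-treated with 5-fluorouridine and compound or DMSO for 16 hr at 37 °C, 5% CO2. Luciferase activity was then read with ONE-Glo after 30 min at room temperature; suppressed signal indicates blocked ELG1 function.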
Chain of ATPase family AAA domain-containing protein 5 (Homo sapiens) (Q96QE3 whole entry, looked up, the tested form may be a part): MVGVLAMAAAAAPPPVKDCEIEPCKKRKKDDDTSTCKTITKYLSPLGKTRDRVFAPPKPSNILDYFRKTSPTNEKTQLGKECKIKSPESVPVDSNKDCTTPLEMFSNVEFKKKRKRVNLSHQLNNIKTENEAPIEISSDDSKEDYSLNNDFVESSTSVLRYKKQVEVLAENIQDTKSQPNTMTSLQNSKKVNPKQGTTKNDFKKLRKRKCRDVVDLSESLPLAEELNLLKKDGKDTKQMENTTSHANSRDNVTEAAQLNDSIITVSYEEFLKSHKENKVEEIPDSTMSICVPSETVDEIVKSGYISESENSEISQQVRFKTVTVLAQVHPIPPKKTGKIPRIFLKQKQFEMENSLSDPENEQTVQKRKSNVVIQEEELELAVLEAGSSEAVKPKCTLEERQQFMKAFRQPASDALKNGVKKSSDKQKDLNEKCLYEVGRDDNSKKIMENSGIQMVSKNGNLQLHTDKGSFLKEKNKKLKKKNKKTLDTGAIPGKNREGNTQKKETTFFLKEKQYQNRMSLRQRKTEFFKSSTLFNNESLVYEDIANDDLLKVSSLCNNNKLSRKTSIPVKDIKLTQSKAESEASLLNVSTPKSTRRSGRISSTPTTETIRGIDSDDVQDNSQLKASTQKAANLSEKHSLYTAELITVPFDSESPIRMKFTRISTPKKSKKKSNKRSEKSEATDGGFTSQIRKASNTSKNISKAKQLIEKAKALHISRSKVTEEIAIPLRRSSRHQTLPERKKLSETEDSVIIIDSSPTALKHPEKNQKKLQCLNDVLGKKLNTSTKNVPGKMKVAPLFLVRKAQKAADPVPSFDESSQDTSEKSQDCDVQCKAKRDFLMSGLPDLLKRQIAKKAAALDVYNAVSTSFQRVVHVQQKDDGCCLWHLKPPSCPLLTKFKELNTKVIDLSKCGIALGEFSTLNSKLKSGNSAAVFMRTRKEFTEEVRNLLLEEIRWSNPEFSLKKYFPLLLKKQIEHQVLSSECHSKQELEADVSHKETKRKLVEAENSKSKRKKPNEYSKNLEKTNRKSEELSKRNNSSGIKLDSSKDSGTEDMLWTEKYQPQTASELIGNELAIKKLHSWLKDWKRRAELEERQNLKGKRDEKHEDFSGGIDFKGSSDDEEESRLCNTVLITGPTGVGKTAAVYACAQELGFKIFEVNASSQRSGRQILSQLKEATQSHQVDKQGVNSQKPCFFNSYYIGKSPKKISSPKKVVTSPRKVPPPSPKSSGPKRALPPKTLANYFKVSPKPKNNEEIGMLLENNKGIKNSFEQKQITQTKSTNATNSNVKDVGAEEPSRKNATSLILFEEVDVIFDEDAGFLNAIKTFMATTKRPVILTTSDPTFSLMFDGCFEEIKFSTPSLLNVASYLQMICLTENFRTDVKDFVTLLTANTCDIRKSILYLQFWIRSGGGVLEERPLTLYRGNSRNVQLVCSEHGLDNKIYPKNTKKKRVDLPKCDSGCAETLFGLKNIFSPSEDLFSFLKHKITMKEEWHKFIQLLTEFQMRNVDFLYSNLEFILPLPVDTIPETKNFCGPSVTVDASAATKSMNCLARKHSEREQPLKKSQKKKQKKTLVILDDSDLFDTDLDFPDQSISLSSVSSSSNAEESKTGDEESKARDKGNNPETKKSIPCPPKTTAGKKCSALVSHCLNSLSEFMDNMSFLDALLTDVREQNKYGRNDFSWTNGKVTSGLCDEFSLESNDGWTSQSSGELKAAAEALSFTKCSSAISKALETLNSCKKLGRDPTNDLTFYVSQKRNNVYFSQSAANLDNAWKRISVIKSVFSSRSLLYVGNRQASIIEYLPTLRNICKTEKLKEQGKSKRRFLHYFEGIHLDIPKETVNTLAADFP

The target in experiment [18] is Galactokinase (Homo sapiens) (UniProt P51570). Put plainly: qHTS Validation Assay for Inhibitors of Human Galactokinase (GALK) (AID 493189). Also: 0% is about no effect. A digest of the protocol:
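Inhibition was measured as remaining ATP, detected by luciferase luminescence after a 1 h room-temperature reaction. Final conditions: 5 nM GALK, 100 uM galactose, 35 uM ATP, pH 8.0 HEPES buffer.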

Chain of D(1A) dopamine receptor (Homo sapiens) (P21728 whole entry, looked up): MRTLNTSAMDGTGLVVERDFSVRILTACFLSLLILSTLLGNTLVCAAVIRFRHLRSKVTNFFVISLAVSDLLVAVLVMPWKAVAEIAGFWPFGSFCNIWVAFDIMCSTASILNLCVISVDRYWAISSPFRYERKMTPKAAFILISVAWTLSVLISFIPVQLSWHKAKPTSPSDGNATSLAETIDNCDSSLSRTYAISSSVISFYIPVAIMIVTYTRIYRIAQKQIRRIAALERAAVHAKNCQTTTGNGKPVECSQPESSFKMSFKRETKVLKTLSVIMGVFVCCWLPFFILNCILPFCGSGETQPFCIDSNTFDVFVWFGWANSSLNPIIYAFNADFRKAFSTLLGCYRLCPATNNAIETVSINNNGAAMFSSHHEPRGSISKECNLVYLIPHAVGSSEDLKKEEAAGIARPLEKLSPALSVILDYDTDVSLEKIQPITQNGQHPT
Chain of Thioredoxin reductase 1, cytoplasmic (Rattus norvegicus) (O89049 whole entry, looked up): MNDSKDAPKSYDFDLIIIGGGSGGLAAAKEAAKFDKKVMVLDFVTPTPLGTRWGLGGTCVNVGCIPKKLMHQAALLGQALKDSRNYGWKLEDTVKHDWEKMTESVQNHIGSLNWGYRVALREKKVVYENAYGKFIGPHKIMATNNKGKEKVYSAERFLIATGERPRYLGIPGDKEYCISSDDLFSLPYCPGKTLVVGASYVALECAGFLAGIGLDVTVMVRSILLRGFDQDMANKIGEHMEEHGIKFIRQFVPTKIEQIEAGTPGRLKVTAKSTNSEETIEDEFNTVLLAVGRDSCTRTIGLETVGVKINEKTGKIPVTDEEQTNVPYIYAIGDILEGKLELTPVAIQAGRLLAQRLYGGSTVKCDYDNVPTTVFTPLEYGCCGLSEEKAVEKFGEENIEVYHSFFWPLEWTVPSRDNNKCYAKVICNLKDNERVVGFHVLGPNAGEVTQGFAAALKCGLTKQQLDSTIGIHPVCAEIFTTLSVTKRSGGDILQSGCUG
Chain of Flap endonuclease 1 (Homo sapiens) (P39748 whole entry, looked up): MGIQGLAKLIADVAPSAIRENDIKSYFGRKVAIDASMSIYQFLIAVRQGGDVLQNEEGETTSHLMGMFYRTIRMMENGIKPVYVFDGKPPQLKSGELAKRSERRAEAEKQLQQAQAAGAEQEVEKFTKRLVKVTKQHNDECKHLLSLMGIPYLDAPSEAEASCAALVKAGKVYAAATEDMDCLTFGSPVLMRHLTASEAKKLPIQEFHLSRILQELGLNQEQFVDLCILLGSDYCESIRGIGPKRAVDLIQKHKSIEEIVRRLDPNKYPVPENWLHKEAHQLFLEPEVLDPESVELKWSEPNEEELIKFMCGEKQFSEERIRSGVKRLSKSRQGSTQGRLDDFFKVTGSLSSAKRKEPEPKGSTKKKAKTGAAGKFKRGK
Chain of Methanococcus maripaludis chaperonin (MmCpn) (Q6LX38 1-543): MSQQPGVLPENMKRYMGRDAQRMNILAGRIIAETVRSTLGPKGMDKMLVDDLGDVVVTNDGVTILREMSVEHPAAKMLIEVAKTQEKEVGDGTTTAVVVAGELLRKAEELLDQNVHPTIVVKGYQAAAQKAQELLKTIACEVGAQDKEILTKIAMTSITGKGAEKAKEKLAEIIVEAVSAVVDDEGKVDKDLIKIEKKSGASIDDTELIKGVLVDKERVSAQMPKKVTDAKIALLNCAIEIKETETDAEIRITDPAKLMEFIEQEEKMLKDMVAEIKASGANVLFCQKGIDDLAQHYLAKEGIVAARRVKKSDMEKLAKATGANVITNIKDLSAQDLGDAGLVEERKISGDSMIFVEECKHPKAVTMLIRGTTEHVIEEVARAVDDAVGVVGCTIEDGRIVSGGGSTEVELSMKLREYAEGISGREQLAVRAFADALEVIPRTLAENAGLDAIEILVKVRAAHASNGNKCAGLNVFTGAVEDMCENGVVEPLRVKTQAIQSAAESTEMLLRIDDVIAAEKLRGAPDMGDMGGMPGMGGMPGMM
Chain of Galactokinase (Homo sapiens) (P51570 whole entry, looked up): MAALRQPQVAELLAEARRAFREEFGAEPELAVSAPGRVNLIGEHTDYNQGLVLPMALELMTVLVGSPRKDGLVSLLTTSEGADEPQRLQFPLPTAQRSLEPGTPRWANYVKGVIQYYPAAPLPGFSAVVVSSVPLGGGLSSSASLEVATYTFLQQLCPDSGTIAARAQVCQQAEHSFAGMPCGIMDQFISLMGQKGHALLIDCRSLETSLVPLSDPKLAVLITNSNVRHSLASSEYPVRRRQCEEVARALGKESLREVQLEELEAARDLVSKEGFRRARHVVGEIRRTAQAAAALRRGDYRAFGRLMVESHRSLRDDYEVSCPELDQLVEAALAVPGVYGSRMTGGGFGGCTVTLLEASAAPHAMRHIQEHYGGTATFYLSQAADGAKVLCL

As for `Cc1cc(NC(=O)Nc2ccc3c(ccn3C)c2)sn1`, the Potency result in experiment [1], in experiment [2], in [3], in experiment [4], in experiment [8] and in [9] was “inactive” each time. In addition, the Potency entry in experiment [11] and in experiment [13] was “inactive” each time. Further, the call in experiment [5], in [6], in experiment [7] and in experiment [12] was inactive. Moreover, the activation in experiment [10] is 0.625% (inactive). Further, the viability change in experiment [11] amounted to 3.91%.
Consider `O=C(c1ccc(Cl)cc1)N1CCN(c2ccc([N+](=O)[O-])c3ncccc23)CC1`, for which the Potency entry in experiment [1], in experiment [2], in experiment [3], in experiment [14], in experiment [8] and in experiment [9] was “inactive” each time. In addition, the Potency entry in [15] and in [16] was “inactive” throughout. Further, the outcome in experiment [5] and in experiment [12] was inactive. Further, the Potency in experiment [17] was 20.6 µM (active).
Take `Nc1nc(Cl)nc2c1ncn2[C@@H]1O[C@H](COP(=O)(O)OP(=O)(O)OP(=O)(O)O)[C@@H](O)[C@H]1O`: the Potency entry in [1], in experiment [2], in [3], in experiment [4], in experiment [14] and in experiment [17] was “inactive” each time. The Potency entry in experiment [11] was “inactive”. In [8], the Potency is 0.891 µM (active). Also, the viability change in experiment [11] was determined as 3.12%. Besides, the call in experiment [12] was inactive.
Consider `CCCC1(C)C(C#N)(C#N)C1(C#N)C#N`, for which the Potency entry in experiment [1], in experiment [3], in [4], in experiment [14], in [8] and in experiment [9] was “inactive” each time. Further, the Potency entry in [15] was “inactive”. Further, the Potency in experiment [2] was 10.6 µM (active); in experiment [17], 16.4 µM (active). The molecule was called inactive in [12].
`CN1CCC[C@H]1c1cccnc1`: the Potency result in [1], in experiment [2], in [3], in [4], in experiment [8] and in [15] was “inactive” in each case. Moreover, the Potency entry in experiment [16], in experiment [17], in [18] and in [13] was “inactive” throughout. Besides, the result in experiment [6] and in experiment [12] was inactive. The activation in experiment [10] is 0.5% (inactive).
Consider `O=C(O)CC[C@@H](C(=O)O)N1C(=O)c2ccccc2C1=O`, for which the Potency entry in experiment [1], in [2], in experiment [3], in experiment [4], in experiment [8] and in [15] was “inactive” each time. Besides, the Potency entry in [16], in experiment [17], in experiment [11], in [18] and in experiment [13] was “inactive” throughout. Moreover, the result in experiment [5], in experiment [6], in [7] and in [12] was inactive. Besides, the activation in [10] is 0.125% (inactive). In addition, the viability change in experiment [11] came to 9.01%.
In the case of `Clc1ccc(N2CCN(Cc3c[nH]c4ncccc34)CC2)cc1`, the Potency result in experiment [1], in experiment [2], in [3], in [4], in experiment [8] and in experiment [9] was “inactive” each time. Moreover, the Potency result in experiment [16], in [17], in experiment [11], in experiment [18] and in [13] was “inactive” each time. Also, the result in [5], in experiment [6] and in experiment [7] was inactive. In addition, the activation in experiment [10] was 2.19% (inactive). Moreover, the viability change in experiment [11] is -2.66%.
For the molecule `NC[C@@H]1O[C@H](C23CC4CC(CC(C4)C2)C3)Cc2c1ccc(O)c2O`, the Potency entry in experiment [1], in [2], in [3], in [16], in experiment [11] and in [13] was “inactive” each time. The Potency in experiment [4] was 20 µM (active) and inactive. For the same molecule, the outcome in experiment [5], in [7] and in experiment [12] was inactive. Also, in [10], the activation was 8.12% (inactive). Further, the viability change in [11] was determined as 3.16%.
Take `C[N+]1(C)CCC(OC(=O)C(c2ccccc2)c2ccccc2)CC1`: the Potency result in experiment [1], in experiment [2], in [14], in experiment [8], in [15] and in experiment [16] was “inactive” in each case. Also, the Potency entry in experiment [11] is “inactive”. In addition, the outcome in experiment [5] was inactive. Besides, the viability change in experiment [11] was found to be 1.14%.
Turning to `Clc1ccc(N2CCN(Cc3cc4ccccn4n3)CC2)cc1`, the Potency entry in [1], in [2], in [3], in [4], in experiment [8] and in experiment [9] was “inactive” throughout. Further, the Potency entry in experiment [15], in [16] and in [17] was “inactive” each time. Also, the result in experiment [5] and in experiment [12] was inactive.
